PubChem BioAssay (Tox21)
Activity calls are given as the source filed them. A call without a number means that no potency is given here. Calls come from the whole dose curve; as a rule, active = well fitted curve in the direction sought with a large enough effect in the repeat runs; inconclusive = weak or mixed curves; inactive = flat fitted curve, though single readings scatter.

Test: qHTS assay to test for compound auto fluorescence at 460 nm (blue) in HEK293 cells (AID 720678)
Conditions: blue autofluorescence 405/460 nm; series mostly up to 91.3 µM
Description: National Center for Advancing Translational Sciences [NCATS]
NIH Chemical Genomics Center [NCGC]
U.S. Environmental Protection Agency [EPA]
National Institutes of Environmental Health Sciences [NIEHS]
National Toxicology Program [NTP]
U.S. Food and Drug Administration [FDA]
Compound auto fluorescence often interferes with screening of the compound library against various biological targets and signaling pathways. Some of these compounds may have fluorophoric properties. Such properties may interfere with the assay outputs resulting in false positives and/or negatives. To decrease such complications and ensure the compound activities are relevant in terms of biological response, the Tox21 10K compound library was screened for auto fluorescence.
From the fluorophores used as reporter signals in our screening assays, the auto fluorescence equivalencies of compounds against three fluorophores have been evaluated: Triamterene, Fluorescein and Rose Bengal sodium for blue, green and red fluorescence, respectively. The fluorescence intensities were measured using Excitation/Emission wavelengths at 405/460nm, 485/535nm and 540/590nm for blue, green and red labels, respectively. This assay includes the blue fluorescence data.
Tox21 Assay Protocol Summary:
2,000 HEK293 cells in 5 uL of culture medium containing 10% dialyzed FBS per well were dispensed into black wall/clear bottom 1536-well plates using a Multidrop Combi Dispenser (Thermo Scientific). The assay plates were incubated for 4-5 hr at 37C to allow cell attachment to the well bottom, followed by the transfer of 23 nL compound or DMSO vehicle by a pintool work station (Kalypsys, San Diego, CA). After the assay plates were incubated overnight at 37C and 5% CO2, fluorescence intensities in the assay plates were measured by an Envision (PerkinElmer, Shelton, CT) plate reader using three labels for measuring blue, green and red fluorescence at […] 460, 535 and 590nm respectively.

Compound | Potency | fluorescence, % of triamterene
CCC(C)(O)CCC=C(C)C (stereo not given) | inactive | 
Oc1ccc(Nc2ccccc2)cc1 | inactive | 
O=[N+]([O-])c1cccc(S(=O)(=O)NCCNS(=O)(=O)c2cccc([N+](=O)[O-])c2)c1 | inactive | 
CC(CCO)CCc1ccccc1 (stereo not given) | inactive | 
O=C(Nc1ccccc1)Nc1ccccc1 | inactive | 
CSc1ccc(Oc2ccc(S(N)(=O)=O)cc2CN(C)C)cc1C | inactive | 
O=C(C(=O)c1ccccc1)c1ccccc1 | inactive | 
CC(=O)[C@H]1CC[C@H]2[C@@H]3C=CC4=CC(=O)CC[C@@]4(C)[C@@H]3CC[C@]12C |  | -0.137% [at 18.6 µM] (inactive)
O=C(OCCOCCO)c1ccccc1Nc1cccc(C(F)(F)F)c1 |  | -0.0212% [at 18.6 µM] (inactive)
CC1=CC(O)CC(C)(C)C1 (stereo not given) | inactive | 
CC(CCc1ccc2c(c1)OCO2)NN (stereo not given) | inactive | 
CCCOC(=O)c1ccc(N)cc1 | inactive | 
CC(C)(C)CC(C)(C)c1ccc(OCCO)cc1 | inactive | 
NCC1CCCC(CN)C1 (stereo not given) | inactive | 
CN1C(=O)CC(C)(c2ccccc2)C1=O (stereo not given) | inactive | 
CC(=O)Nc1ccc(N)cc1 | inactive | 
O=C(CCCN1CCN(c2ccc(F)cc2)CC1)NC1c2ccccc2CSc2ccccc21 (stereo not given) | inactive | 
CC(=O)Oc1ccc2c(c1)CC[C@@H]1[C@@H]2CC[C@]2(C)[C@@H](O)CC[C@@H]12 | inactive | 
CCCCC(=O)O[C@]1(C(=O)CO)CC[C@H]2[C@@H]3CCC4=CC(=O)CC[C@]4(C)[C@H]3[C@@H](O)C[C@@]21C | inactive | 
CN(C(=O)C(Cl)Cl)c1ccc(OC(=O)c2ccco2)cc1 | inactive | 

Compound | Potency | fluorescence, % of triamterene
CC(C)CCCC(=O)O | inactive | 
O=C(O)c1snc(Cl)c1Cl | inactive | 
O=C(/C=C/c1ccccc1)OCCCc1ccccc1 | inactive | 
C1COCO1 | inactive | 
O=C(N[C@@H](c1ccccc1)[C@@H]1CCCCN1)c1cccc(C(F)(F)F)c1Cl | inactive | 
CCC(=O)OC/C=C/c1ccccc1 | inactive | 
O=C(O)c1cccnc1C(=O)O | inactive | 
CCC(C)(C)C1CCC(O)CC1 (stereo not given) | inactive | 
O=C(N/N=C/c1ccc([N+](=O)[O-])o1)c1ccc(O)cc1 |  | 0.159% [at 18.6 µM] (inactive)
Brc1cc(-c2ccc(Br)c(Br)c2Br)cc(Br)c1Br | inactive | 
CO[C@@]12[C@H](COC(N)=O)C3=C(C(=O)C(C)=C(N)C3=O)N1C[C@@H]1N[C@@H]12 | inactive | 
CCCCCCCCCCCC[N+](C)(C)CC(=O)[O-] | inactive | 
Nc1ccc(S(=O)(=O)O)cc1 | inactive | 
Cc1ccnc2ccccc12 | inactive | 
CC(C)OCC1CO1 (stereo not given) | inactive | 
Cc1cc(S(=O)(=O)O)ccc1N=Nc1c(O)ccc2ccccc12 | inactive | 
CCCCCCCC/C=C\CCCCCCCC(=O)OC(CO)CO | inactive | 
C[Si]1(C)O[Si](C)(C)O[Si](C)(C)O1 | inactive | 
O=C(CS)OCCOC(=O)CS | inactive | 
COc1cc2c(cc1OC)-c1cc(=Nc3c(C)cc(C)cc3C)n(C)c(=O)n1CC2 | inactive | 
